According to PubChem BioAssay (NCI):
The panel holds about 83,000 compounds, 20% with a hit somewhere; the sample as a whole holds those more often.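 The test compound was applied at a single concentration to cells in 96-well plates for 48 hours, and percent growth was recorded.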 Values without a mark were called inactive. The source made the active and inactive calls. The calls were made as follows: active = growth percent below 10; inactive = the rest.

Key:
Experiment in all cases: NCI-60 one-dose screen, 48 h (100 = growth as untreated, 0 = no growth, -100 = all killed)
NCI-H23 lung = conditions: 10 µM unless noted
NCI-H226 lung = conditions: 10 µM unless noted
NCI-H322M lung = conditions: 10 µM unless noted
HOP-62 NSCLC = conditions: 10 µM unless noted
NCI-H460 lung = conditions: 10 µM unless noted
HOP-92 NSCLC = conditions: 10 µM unless noted
NCI-H522 lung = conditions: 10 µM unless noted
A549/ATCC NSCLC = conditions: 10 µM unless noted
786-0 renal = conditions: 10 µM unless noted
COLO 205 colon = conditions: 10 µM unless noted
DU-145 prostate = conditions: 10 µM unless noted
K-562 leukemia = conditions: 10 µM unless noted
MALME-3M melanoma = conditions: 10 µM unless noted
MDA-MB-231 breast = conditions: 10 µM unless noted
RXF 393 renal = conditions: 10 µM unless noted
SF-268 CNS = conditions: 10 µM unless noted
SF-295 CNS = conditions: 10 µM unless noted
SF-539 CNS = conditions: 10 µM unless noted
UACC-257 melanoma = conditions: 10 µM
M14 melanoma = conditions: 10 µM unless noted

Row | Compound | growth (NCI-H23 lung) | growth (NCI-H226 lung) | growth (NCI-H322M lung) | growth (HOP-62 NSCLC) | growth (NCI-H460 lung) | growth (HOP-92 NSCLC) | growth (NCI-H522 lung) | growth (A549/ATCC NSCLC) | growth (786-0 renal) | growth (COLO 205 colon) | growth (DU-145 prostate) | growth (K-562 leukemia) | growth (MALME-3M melanoma) | growth (MDA-MB-231 breast) | growth (RXF 393 renal) | growth (SF-268 CNS) | growth (SF-295 CNS) | growth (SF-539 CNS) | growth (UACC-257 melanoma) [%] | growth (M14 melanoma)
1 | COc1ccc(-c2nnc(SCc3ccc(O)c4ncccc34)n2-c2ccccc2)cc1 | 17.6% | 30.1% | 19.8% | 19.9% | 2.93% (active) | -4.84% (active) | 15.5% | 26.4% | 25.5% | 68.6% | 24.8% | 13.3% | 10.6% | 30.9% | 7.27% (active) | 18.1% | -1.96% (active) | 4.55% (active) | 13.6 | -13.5% (active)
2 | COC(=O)c1c(C(=O)OC)c2n(CC(=O)Nc3cccc4cccnc34)c3ccccc3n2c1C(=O)c1ccc(C)cc1 | 94.1% | 88% | 99% | 96% | 103% | 89.7% | 80.5% | 91.2% | 101% | 114% | 105% | 91.2% | 97.7% | 88.4% | 97.8% | 97.2% | 95.1% | 106% | 104 | 99.9%
3 | C#CCOc1ccc(C(Nc2ccc(OC)cc2)c2nnnn2C2CCCCC2)cc1 (stereo not given) | 99.8% | 101% | 97.3% | 98.9% | 103% | 93.9% | 89.3% | 92.2% | 95.5% | 106% | 109% | 94.4% | 98.5% | 86.6% | 114% | 102% | 100% | 104% | 102 | 97.2%
4 | CCN(CC)CCN1C(=O)c2c(c3c4cc(Br)ccc4[nH]c3c3ccc4ccccc4c23)C1=O | -81.8% (active) | 60.8% | -92.3% (active) | -66.9% (active) | -65.8% (active) | -65.1% (active) | -41.9% (active) | -80.1% (active) | -85.9% (active) | -3.78% (active) | -94.1% (active) | -64.8% (active) | -69.1% (active) | -65.3% (active) | -77.3% (active) | -42.2% (active) | -89% (active) | -96.9% (active) | 103 | -63.9% (active)
5 | C[C@@H]1C[C@H]2C(=O)OCC(NC(=O)[C@H](Cc3cc(F)cc(F)c3)NC(=O)Nc3ccc(Cl)cc3F)C(=O)N3CCC[C@H]3C(=O)N3CCCC[C@H]3C(=O)N[C@@H](C)C(=O)N2C1 (stereo not given in full) | 37.9% | -4.62% (active) | 48.3% | 39.1% | 14.8% | 9.65% (active) | 17.2% | 25.1% | 33.6% | -9.71% (active) | 24.7% | 19.3% | 35.9% | 27.3% | -12.6% (active) | 29.8% | 8.11% (active) | 32.1% | 17.2 | 19%
6 | C#CCOc1ccc(C(Nc2cc(Cl)ccc2Cl)c2nnnn2C2CCCCC2)cc1 (stereo not given) | 88.6% | 85.3% | 87.4% | 86.4% | 88.3% | 72.7% | 69.9% | 80.5% | 90% | 107% | 97.7% | 83.5% | 101% | 73.7% | 92.6% | 83.4% | 80.7% | 95.3% | 102 | 92.2%
7 | COc1ccc(C(=O)n2cc(C=O)c3ccccc32)cc1 | 101% | 96.7% | 95.2% | 124% | 110% | 83.1% | 98.6% | 98.6% | 102% | 114% | 105% | 82.1% | 93.2% | 91.8% | 106% | 92.5% | 99.6% | 89.2% | 103 | 82.8%
8 | Cc1ccc(-c2cc3nc(C(Cl)Cl)nc(-c4ccccc4)n3n2)cc1 | 95.4% | 103% | 74.3% | 73.6% | 46.9% | 94.9% | 98.1% | 77.5% | 94.4% | 54.3% | 2.08% (active) | 90.4% | 122% | 79.7% | 70.4% | 89% | 79.8% | 90.8% | 112 | 112%
